Eleven sequences from PMC11006913 can be followed below.

Common to all, as to experiment: PBM; 200 nM protein, PBS
Common to all, as to details: dsDNA, one strand shown

Test [1] has as its target HESX1 (Homo sapiens, UniProt Q9UBX0 95-180, R165K).
Test [2] addresses PRRX1 (Homo sapiens, UniProt P54821 80-166, F113S).
The target in test [3] is HESX1 (Homo sapiens, UniProt Q9UBX0 95-180).
Test [4] concerns the target ALX1 (Homo sapiens, UniProt Q15699 118-204, L144V).
The target of another test is PITX2 (Homo sapiens, UniProt Q99697 72-157).
Test [5] has as its target ALX1 (Homo sapiens, UniProt Q15699 118-204, L144R).
Test [6] concerns the target HESX1 (Homo sapiens, UniProt Q9UBX0 95-180, R109Q).
Test [7] has as its target HESX1 (Homo sapiens, UniProt Q9UBX0 95-180, P111T).
Test [8] deals with HESX1 (Homo sapiens, UniProt Q9UBX0 95-180, F115L).
Sequence of HESX1 (Homo sapiens, UniProt Q9UBX0 95-180, F115L) (Q9UBX0 95-180 F115L): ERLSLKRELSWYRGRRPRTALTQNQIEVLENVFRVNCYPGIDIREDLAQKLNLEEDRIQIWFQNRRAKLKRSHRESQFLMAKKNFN
Test [9] concerns the target ALX1 (Homo sapiens, UniProt Q15699 118-204).
Test [10] addresses PRRX1 (Homo sapiens, UniProt P54821 80-166).
A further test deals with T1, NKX2-6 (Homo sapiens, UniProt A6NCS4 118-204, R150C).
T1 sequence: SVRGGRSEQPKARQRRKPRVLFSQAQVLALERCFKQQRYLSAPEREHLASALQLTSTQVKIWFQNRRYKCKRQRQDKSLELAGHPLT

The target of test [11] is HOXC10 (Homo sapiens, UniProt Q9NYD6 254-340).
Sequence of HOXC10 (Homo sapiens, UniProt Q9NYD6 254-340) (Q9NYD6 254-340): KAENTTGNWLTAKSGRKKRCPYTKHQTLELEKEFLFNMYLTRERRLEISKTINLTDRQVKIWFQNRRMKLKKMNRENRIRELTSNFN
The target in test [12] is HOXC10 (Homo sapiens, UniProt Q9NYD6 254-340, K271E).
Sequence of HOXC10 (Homo sapiens, UniProt Q9NYD6 254-340, K271E) (Q9NYD6 254-340 K271E): as the sequence (Q9NYD6 254-340) above, with K18E counted along it
For test [13], the target named is ALX4 (Homo sapiens, UniProt Q9H161 200-286).
Sequence of ALX4 (Homo sapiens, UniProt Q9H161 200-286) (Q9H161 200-286): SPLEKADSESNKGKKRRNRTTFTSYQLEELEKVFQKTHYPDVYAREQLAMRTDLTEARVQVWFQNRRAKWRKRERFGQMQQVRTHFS
For test [14], the target named is ALX4 (Homo sapiens, UniProt Q9H161 200-286, Q225E).
Sequence of ALX4 (Homo sapiens, UniProt Q9H161 200-286, Q225E) (Q9H161 200-286 Q225E): as the sequence (Q9H161 200-286) above, with Q26E counted along it
Test [15] deals with VAX1 (Homo sapiens, UniProt Q5SQQ9 86-172).
Sequence of VAX1 (Homo sapiens, UniProt Q5SQQ9 86-172) (Q5SQQ9 86-172): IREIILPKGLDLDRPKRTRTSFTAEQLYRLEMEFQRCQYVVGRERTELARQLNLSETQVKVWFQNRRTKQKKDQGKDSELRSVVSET
The target of test [16] is VAX1 (Homo sapiens, UniProt Q5SQQ9 86-172, T142I).
Sequence of VAX1 (Homo sapiens, UniProt Q5SQQ9 86-172, T142I) (Q5SQQ9 86-172 T142I): as the sequence (Q5SQQ9 86-172) above, with T57I counted along it
The target in test [17] is VAX1 (Homo sapiens, UniProt Q5SQQ9 86-172, K157R).
Sequence of VAX1 (Homo sapiens, UniProt Q5SQQ9 86-172, K157R) (Q5SQQ9 86-172 K157R): as the sequence (Q5SQQ9 86-172) above, with K72R counted along it
Test [18] has as its target HOXB6 (Homo sapiens, UniProt P17509 132-218, K202E).
In test [19] the target is HOXB6 (Homo sapiens, UniProt P17509 132-218).
Sequence of HOXB6 (Homo sapiens, UniProt P17509 132-218) (P17509 132-218): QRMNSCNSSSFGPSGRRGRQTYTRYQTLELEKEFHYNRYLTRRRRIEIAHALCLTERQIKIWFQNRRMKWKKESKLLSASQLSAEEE
Test [20] deals with HOXD13 (Homo sapiens, UniProt P35453 263-343, T313R).
Sequence of HOXD13 (Homo sapiens, UniProt P35453 263-343, T313R) (P35453 263-343 T313R): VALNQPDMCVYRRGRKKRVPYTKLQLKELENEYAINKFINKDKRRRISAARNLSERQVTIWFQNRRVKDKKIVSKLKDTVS
The target in test [21] is HOXD13 (Homo sapiens, UniProt P35453 263-343).
Sequence of HOXD13 (Homo sapiens, UniProt P35453 263-343) (P35453 263-343): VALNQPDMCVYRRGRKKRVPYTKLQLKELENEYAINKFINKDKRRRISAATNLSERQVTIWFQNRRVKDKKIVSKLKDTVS
Test [22] deals with HOXD13 (Homo sapiens, UniProt P35453 263-343, T313A).
Sequence of HOXD13 (Homo sapiens, UniProt P35453 263-343, T313A) (P35453 263-343 T313A): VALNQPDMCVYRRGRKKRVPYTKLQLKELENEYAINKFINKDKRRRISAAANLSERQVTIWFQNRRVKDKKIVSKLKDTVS

Sequence of HESX1 (Homo sapiens, UniProt Q9UBX0 95-180, R165K) (Q9UBX0 95-180 R165K): as the sequence (Q9UBX0 95-180 F115L) above, with L21F, R71K counted along it
Sequence of HESX1 (Homo sapiens, UniProt Q9UBX0 95-180, P111T) (Q9UBX0 95-180 P111T): as the sequence (Q9UBX0 95-180 F115L) above, with P17T, L21F counted along it
Sequence of HESX1 (Homo sapiens, UniProt Q9UBX0 95-180) (Q9UBX0 95-180): as the sequence (Q9UBX0 95-180 F115L) above, with L21F counted along it
Sequence of HESX1 (Homo sapiens, UniProt Q9UBX0 95-180, R109Q) (Q9UBX0 95-180 R109Q): as the sequence (Q9UBX0 95-180 F115L) above, with R15Q, L21F counted along it
Sequence of PRRX1 (Homo sapiens, UniProt P54821 80-166) (P54821 80-166): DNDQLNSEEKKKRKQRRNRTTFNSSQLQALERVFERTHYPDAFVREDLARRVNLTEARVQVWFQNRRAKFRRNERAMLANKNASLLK
Sequence of PRRX1 (Homo sapiens, UniProt P54821 80-166, F113S) (P54821 80-166 F113S): as the sequence (P54821 80-166) above, with F34S counted along it
Sequence of ALX1 (Homo sapiens, UniProt Q15699 118-204) (Q15699 118-204): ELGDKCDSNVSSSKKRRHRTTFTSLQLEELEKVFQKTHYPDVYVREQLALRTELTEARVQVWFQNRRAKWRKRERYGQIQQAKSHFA
Sequence of ALX1 (Homo sapiens, UniProt Q15699 118-204, L144R) (Q15699 118-204 L144R): as the sequence (Q15699 118-204) above, with L27R counted along it
Sequence of HOXB6 (Homo sapiens, UniProt P17509 132-218, K202E) (P17509 132-218 K202E): as the sequence (P17509 132-218) above, with K71E counted along it
Sequence of ALX1 (Homo sapiens, UniProt Q15699 118-204, L144V) (Q15699 118-204 L144V): as the sequence (Q15699 118-204) above, with L27V counted along it

As to ACGGAAGG, the binding signal with HESX1 [1] is 6.5 upbm affinity estimate (log intensity, higher = more binding, comparable within an allelic series); in the test with PRRX1 [2], 9.38 upbm affinity estimate (log intensity, higher = more binding, comparable within an allelic series); with HESX1 [3], 6.36 upbm affinity estimate (log intensity, higher = more binding, comparable within an allelic series); with ALX1 [4], 6.56 upbm affinity estimate (log intensity, higher = more binding, comparable within an allelic series); in the test with PITX2, 7.95 upbm affinity estimate (log intensity, higher = more binding, comparable within an allelic series); with ALX1 [5], 6.44 upbm affinity estimate (log intensity, higher = more binding, comparable within an allelic series). Also, the binding signal with HESX1 [6] is 6.53 upbm affinity estimate (log intensity, higher = more binding, comparable within an allelic series); with HESX1 [7] it was 6.63 upbm affinity estimate (log intensity, higher = more binding, comparable within an allelic series); with HESX1 [8], 6.5 upbm affinity estimate (log intensity, higher = more binding, comparable within an allelic series); in the test with ALX1 [9], 6.35 upbm affinity estimate (log intensity, higher = more binding, comparable within an allelic series); with PRRX1 [10], 9.17 upbm affinity estimate (log intensity, higher = more binding, comparable within an allelic series).

For AGCCGGTC, the binding signal is 6.51 upbm affinity estimate (log intensity, higher = more binding, comparable within an allelic series) with HESX1 [1]; 6.44 upbm affinity estimate (log intensity, higher = more binding, comparable within an allelic series) with HESX1 [3]; 9.54 upbm affinity estimate (log intensity, higher = more binding, comparable within an allelic series) in the test with NKX2-6; 6.51 upbm affinity estimate (log intensity, higher = more binding, comparable within an allelic series) with HESX1 [6]; 6.57 upbm affinity estimate (log intensity, higher = more binding, comparable within an allelic series) with HESX1 [7]; 6.52 upbm affinity estimate (log intensity, higher = more binding, comparable within an allelic series) with HESX1 [8].

As for CGGCTAGC, the binding signal was 6.5 upbm affinity estimate (log intensity, higher = more binding, comparable within an allelic series) in the test with HESX1 [1]; 9.98 upbm affinity estimate (log intensity, higher = more binding, comparable within an allelic series) in the test with HOXC10 [11]; 9.18 upbm affinity estimate (log intensity, higher = more binding, comparable within an allelic series) in the test with PRRX1 [2]; 6.49 upbm affinity estimate (log intensity, higher = more binding, comparable within an allelic series) with HESX1 [3]; 10 upbm affinity estimate (log intensity, higher = more binding, comparable within an allelic series) with HOXC10 [12]; 6.39 upbm affinity estimate (log intensity, higher = more binding, comparable within an allelic series) with HESX1 [6]. For the same sequence, the binding signal in the test with HESX1 [7] is 6.54 upbm affinity estimate (log intensity, higher = more binding, comparable within an allelic series); with HESX1 [8] it was 6.45 upbm affinity estimate (log intensity, higher = more binding, comparable within an allelic series); with PRRX1 [10], 9.46 upbm affinity estimate (log intensity, higher = more binding, comparable within an allelic series).

Regarding TAAATTCA, the binding signal with HESX1 [1] was 7.34 upbm affinity estimate (log intensity, higher = more binding, comparable within an allelic series); with HESX1 [3], 7.46 upbm affinity estimate (log intensity, higher = more binding, comparable within an allelic series).

Consider CTCTCCAG, for which the binding signal with HESX1 [1] was 6.3 upbm affinity estimate (log intensity, higher = more binding, comparable within an allelic series); with ALX4 [13] it was 7.91 upbm affinity estimate (log intensity, higher = more binding, comparable within an allelic series); with ALX4 [14], 7.91 upbm affinity estimate (log intensity, higher = more binding, comparable within an allelic series); in the test with HESX1 [3], 6.32 upbm affinity estimate (log intensity, higher = more binding, comparable within an allelic series); with HESX1 [6] it was 6.51 upbm affinity estimate (log intensity, higher = more binding, comparable within an allelic series); with VAX1 [15], 7 upbm affinity estimate (log intensity, higher = more binding, comparable within an allelic series). Besides, the binding signal with HESX1 [7] is 6.4 upbm affinity estimate (log intensity, higher = more binding, comparable within an allelic series); in the test with HESX1 [8], 6.42 upbm affinity estimate (log intensity, higher = more binding, comparable within an allelic series); with VAX1 [16], 7.16 upbm affinity estimate (log intensity, higher = more binding, comparable within an allelic series); with VAX1 [17], 7.01 upbm affinity estimate (log intensity, higher = more binding, comparable within an allelic series).

Turning to AATGAGAG, the binding signal in the test with HESX1 [1] is 7.5 upbm affinity estimate (log intensity, higher = more binding, comparable within an allelic series); with HESX1 [3], 7.55 upbm affinity estimate (log intensity, higher = more binding, comparable within an allelic series).

For CACGGCGG, the binding signal with HESX1 [1] was 6.53 upbm affinity estimate (log intensity, higher = more binding, comparable within an allelic series); with HOXB6 [18], 9.01 upbm affinity estimate (log intensity, higher = more binding, comparable within an allelic series); with HESX1 [3] it was 6.43 upbm affinity estimate (log intensity, higher = more binding, comparable within an allelic series); in the test with HESX1 [6] it was 6.49 upbm affinity estimate (log intensity, higher = more binding, comparable within an allelic series); with HESX1 [7], 6.56 upbm affinity estimate (log intensity, higher = more binding, comparable within an allelic series); with HESX1 [8], 6.49 upbm affinity estimate (log intensity, higher = more binding, comparable within an allelic series). In addition, the binding signal with HOXB6 [19] is 8.99 upbm affinity estimate (log intensity, higher = more binding, comparable within an allelic series).

With CGCGCGAG, the binding signal with HESX1 [1] was 6.55 upbm affinity estimate (log intensity, higher = more binding, comparable within an allelic series); with ALX4 [13] it was 8.39 upbm affinity estimate (log intensity, higher = more binding, comparable within an allelic series); with ALX4 [14], 8.37 upbm affinity estimate (log intensity, higher = more binding, comparable within an allelic series); with HESX1 [3], 6.52 upbm affinity estimate (log intensity, higher = more binding, comparable within an allelic series); with HOXD13 [20], 9.52 upbm affinity estimate (log intensity, higher = more binding, comparable within an allelic series); with HOXD13 [21], 9.48 upbm affinity estimate (log intensity, higher = more binding, comparable within an allelic series). Moreover, the binding signal was 6.5 upbm affinity estimate (log intensity, higher = more binding, comparable within an allelic series) with HESX1 [6]; 6.55 upbm affinity estimate (log intensity, higher = more binding, comparable within an allelic series) with HESX1 [7]; 9.67 upbm affinity estimate (log intensity, higher = more binding, comparable within an allelic series) with HOXD13 [22]; 6.44 upbm affinity estimate (log intensity, higher = more binding, comparable within an allelic series) with HESX1 [8].

Consider TAGCTTAA, for which the binding signal is 7.4 upbm affinity estimate (log intensity, higher = more binding, comparable within an allelic series) with HESX1 [1] and 7.51 upbm affinity estimate (log intensity, higher = more binding, comparable within an allelic series) in the test with HESX1 [3].

For AAATATTA, the binding signal with HESX1 [1] is 8.45 upbm affinity estimate (log intensity, higher = more binding, comparable within an allelic series); with HESX1 [3] it was 8.54 upbm affinity estimate (log intensity, higher = more binding, comparable within an allelic series).

On to AGGTACCT, for which the binding signal with HESX1 [1] is 6.5 upbm affinity estimate (log intensity, higher = more binding, comparable within an allelic series); in the test with ALX4 [13] it was 8.17 upbm affinity estimate (log intensity, higher = more binding, comparable within an allelic series); with ALX4 [14] it was 8.34 upbm affinity estimate (log intensity, higher = more binding, comparable within an allelic series); with HESX1 [3] it was 6.5 upbm affinity estimate (log intensity, higher = more binding, comparable within an allelic series); with HESX1 [6] it was 6.6 upbm affinity estimate (log intensity, higher = more binding, comparable within an allelic series); with HESX1 [7], 6.54 upbm affinity estimate (log intensity, higher = more binding, comparable within an allelic series). For the same sequence, the binding signal with HESX1 [8] is 6.63 upbm affinity estimate (log intensity, higher = more binding, comparable within an allelic series).
